Out of some 5,500 compounds screened, about 2,000 (36%) were called active. Not shown: some 18% with an inconclusive outcome. Cut-off read from the data, not from the text of the source: active = normalized growth mostly below about 0.91 (no sharp cut-off); inconclusive = no clear call, values can overlap the other calls; inactive = mostly above about 0.92. The list shows a part of the results.
Assay: chemical genetic growth profiling, strain panel (AID 1159580);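 note: tested at 20 µM; growth read once vehicle control cultures reached saturation at 30 °C; 1 = growth at the plate median or of vehicle wells; lower values mean less growth of the strain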
Conditions: growth OD

Measured: normalized growth

CC(=O)OCC1(C)CCC2(C)CCC3(C)C4=CCc5c(cc(OC(C)=O)c(OC(C)=O)c5C)C4(C)CCC3(C)C2C1 (stereo not drawn)
inactive: S. cerevisiae deletion strains, locus YAL013W, strain DEP1, active compounds read low 1.01 | S. cerevisiae deletion strains, locus YBR021W, strain FUR4, active compounds read low 0.994 | S. cerevisiae deletion strains, locus YBR229C, strain ROT2, active compounds read low 1.02 | S. cerevisiae deletion strains, locus YCL029C, strain bik1, active compounds read low 1.01 | S. cerevisiae deletion strains, locus YDL035C, strain GPR1, active compounds read low 1.02 | S. cerevisiae deletion strains, locus YDL074C, strain BRE1, active compounds read low 1.04 | S. cerevisiae deletion strains, locus YDL101C, strain DUN1, active compounds read low 1.02 | S. cerevisiae deletion strains, locus YDL185W, strain tfp1, active compounds read low 1.01 | S. cerevisiae deletion strains, locus YDL192W, strain arf1, active compounds read low 1.01 | S. cerevisiae deletion strains, locus YDR101C, strain arx1, active compounds read low 0.974 | S. cerevisiae deletion strains, locus YDR162C, strain NBP2, active compounds read low 1.04 | S. cerevisiae deletion strains, locus YDR318W, strain mcm21, active compounds read low 1.01 | S. cerevisiae deletion strains, locus YDR388W, active compounds read low 0.997 | S. cerevisiae deletion strains, locus YDR502C, strain sam2, active compounds read low 0.984 | S. cerevisiae deletion strains, locus YEL061C, strain CIN8, active compounds read low 1.01 | S. cerevisiae deletion strains, locus YER110C, active compounds read low 0.999 | S. cerevisiae deletion strains, locus YER155C, strain BEM2, active compounds read low 1.01 | S. cerevisiae deletion strains, locus YER167W, strain BCK2, active compounds read low 1 | S. cerevisiae deletion strains, locus YGL078C, strain dbp3, active compounds read low 1 | S. cerevisiae deletion strains, locus YGL086W, strain mad1, active compounds read low 0.998 | S. cerevisiae deletion strains, locus YGL248W, strain PDE1, active compounds read low 1.04 | S. cerevisiae deletion strains, locus YGR135W, strain pre9, active compounds read low 1 | S. cerevisiae deletion strains, locus YGR252W, strain gcn5, active compounds read low 0.992 | S. cerevisiae deletion strains, locus YHR030C, strain SLT2, active compounds read low 1.02 | S. cerevisiae deletion strains, locus YHR079C, strain IRE1 (second series), active compounds read low 1 | S. cerevisiae deletion strains, locus YHR094C, strain hxt1, active compounds read low 1.02 | S. cerevisiae deletion strains, locus YHR129C, strain ARP1, active compounds read low 1.02 | S. cerevisiae deletion strains, locus YHR200W, strain rpn10, active compounds read low 1.01 | S. cerevisiae deletion strains, locus YIL066C, strain RNR3, active compounds read low 1.02 | S. cerevisiae deletion strains, locus YIL073C, strain SPO22, active compounds read low 1.02 | S. cerevisiae deletion strains, locus YIL125W, strain kgd1, active compounds read low 1 | S. cerevisiae deletion strains, locus YIR030C, strain dcg1, active compounds read low 1 | S. cerevisiae deletion strains, locus YJL095W, strain BCK1, active compounds read low 1.04 | S. cerevisiae deletion strains, locus YJL134W, strain LCB3, active compounds read low 1.01 | S. cerevisiae deletion strains, locus YJL168C, strain set2, active compounds read low 1.01 | S. cerevisiae deletion strains, locus YJL187C, strain SWE1 (second series), active compounds read low 1.02 | S. cerevisiae deletion strains, locus YJR043C, strain POL32, active compounds read low 1.02 | S. cerevisiae deletion strains, locus YKL068W, active compounds read low 1.01 | S. cerevisiae deletion strains, locus YKR001C, strain vps1, active compounds read low 0.997 | S. cerevisiae deletion strains, locus YLR039C, strain RIC1, active compounds read low 1.03 | S. cerevisiae deletion strains, locus YLR058C, strain SHM2, active compounds read low 1.02 | S. cerevisiae deletion strains, locus YLR102C, strain apc9, active compounds read low 1 | S. cerevisiae deletion strains, locus YLR262C, strain YPT6, active compounds read low 1.07 | S. cerevisiae deletion strains, locus YLR268W, strain sec22, active compounds read low 1 | S. cerevisiae deletion strains, locus YLR330W, strain CHS5, active compounds read low 1.01 | S. cerevisiae deletion strains, locus YLR342W, strain FKS1 (second series), active compounds read low 1.01 | S. cerevisiae deletion strains, locus YLR371W, strain rom2, active compounds read low 1.01 | S. cerevisiae deletion strains, locus YLR418C, strain cdc73, active compounds read low 1.07 | S. cerevisiae deletion strains, locus YML016C, strain PPZ1, active compounds read low 1.02 | S. cerevisiae deletion strains, locus YML032C, strain rad52, active compounds read low 1 | S. cerevisiae deletion strains, locus YML124C, strain tub3, active compounds read low 0.997 | S. cerevisiae deletion strains, locus YMR078C, strain ctf18, active compounds read low 1.01 | S. cerevisiae deletion strains, locus YMR223W, strain ubp8, active compounds read low 1.01 | S. cerevisiae deletion strains, locus YMR307W, strain GAS1, active compounds read low 1.07 | S. cerevisiae deletion strains, locus YNL067W, strain RPL9B, active compounds read low 1.03 | S. cerevisiae deletion strains, locus YNL128W, strain TEP1, active compounds read low 1.01 | S. cerevisiae deletion strains, locus YNL153C, strain GIM3, active compounds read low 1.02 | S. cerevisiae deletion strains, locus YNL233W, strain BNI4, active compounds read low 1.03 | S. cerevisiae deletion strains, locus YNL250W, strain rad50, active compounds read low 1 | S. cerevisiae deletion strains, locus YNL271C, strain bni1, active compounds read low 0.999 | S. cerevisiae deletion strains, locus YNL298W, strain CLA4, active compounds read low 1 | S. cerevisiae deletion strains, locus YNL307C, strain MCK1, active compounds read low 1 | S. cerevisiae deletion strains, locus YNL322C, strain KRE1, active compounds read low 1.02 | S. cerevisiae deletion strains, locus YNR052C, strain pop2, active compounds read low 1.01 | S. cerevisiae deletion strains, locus YOL012C, strain htz1 1.15 | S. cerevisiae deletion strains, locus YOL147C, strain pex11, active compounds read low 0.993 | S. cerevisiae deletion strains, locus YOR061W, strain CKA2, active compounds read low 1.02 | S. cerevisiae deletion strains, locus YOR069W, strain VPS5, active compounds read low 1.01 | S. cerevisiae deletion strains, locus YOR136W, strain idh2, active compounds read low 0.998 | S. cerevisiae deletion strains, locus YOR144C, strain elg1, active compounds read low 0.994 | S. cerevisiae deletion strains, locus YOR184W, strain ser1, active compounds read low 1.04 | S. cerevisiae deletion strains, locus YOR316C, strain cot1, active compounds read low 1 | S. cerevisiae deletion strains, locus YPR119W, strain clb2, active compounds read low 1 | S. cerevisiae deletion strains, locus YPR141C, strain kar3, active compounds read low 1.01 | S. cerevisiae deletion strains, locus YPR163C, strain tif3, active compounds read low 1.02 | S. cerevisiae deletion strains, locus YPR167C, strain met16, active compounds read low 1 | S. cerevisiae deletion strains, strain wtn01, active compounds read low 1.03 | S. cerevisiae strains, strain wild type, active compounds read low 0.992

Source: PubChem BioAssay AID1159580 (chemical genetic matrix, 2015)
